# Data taken from PubChem BioAssay (EPA / NIEHS).
# Where “and” joins values, the source holds several entries; their conditions need not be identical. Equal values may be shown once. Calls of active or inactive are those of the source. How the source made its calls: active means hit-call score of the fitted dose curve at least 0.9, where 1 is the maximum; inactive means score below 0.9.
# Assay: IUF_NPC4_neurite_length_120hr: Leibniz Research Institute for Environmental Medicine (IUF) 120-hour Neuronal Morphology Assay for Neurite Length (NPC4) (AID 2284302)
# Description: IUF_NPC2-5 is a cell-based, multiplexed assay that uses hNPC, a human primary neural progenitor cells, with measurements taken at 72 or 120 hours after chemical dosing in a 96-well plate. Human neural progenitor cells (hNPC) are generated from human fetal brain cortex at gestational week (GW) 16-19. In the neural progenitor cell migration and differentiation assay (NPC2-5), hNPCs grown as spheres are plated on an extracellular matrix and migrate and differentiate out of the sphere core. The processes radial glia migration, neuronal and oligodendrocyte migration as well as neuronal differentiation, neuronal morphology and oligodendrocyte differentiation are studied using automated phase contrast imaging and automated fluorescence imaging in combination with high content image analysis. In parallel, the cell viability is assessed using an alamar blue viability assay and the cytotoxicity using a lactate dehydrogenase dependent membrane integrity assay.IUF_NPC4_neurite_length_120hr is one of 12 assay components measured from the IUF_NPC2-5 assay. The neurite length at 120 hr is the mean length in um of all neurons (see IUF_NPC3_neuronal_differentiation_120hr) that are identified by the skeletonization algorithm in Omnisphero.Data from the IUF_NPC4_neurite_length_120hr component was analyzed at the endpoint IUF_NPC4_neurite_length_120hr in the positive analysis fitting direction relative to DMSO as the negative control and baseline of activity. Using a type of differentiation reporter, gain or loss-of-signal activity can be used to understand developmental effects.
# Culture protocol: After the cell expansion period the cells are cultured for up to four weeks in which they are passaged every week as described in 3.6. Between one to three days after passaging spheres at a size of 0.3 mm are picked for the test method. For the assessment of neural progenitor cell migration and differentiation, the spheres are plated on poly-D-lysine/laminin coated 96-well flat bottom plates in differentiation medium (N2) to initiate migration and differentiation. Thereby one 0.3 mm big sphere is plated in the middle of a well. The differentiation medium consists of DMEM and Ham's F12 at a ratio of 3 to 1 supplemented with 1% N2 and 1% penicillin and streptomycin. Within 5 days NPCs radially migrate out of the sphere core and differentiate into radial glia cells (nestin positive), neurons (TUBB3 positive), oligodendrocytes (O4 positive) and astrocytes (GFAP positive). Cultivation during the test method is performed at 37C and 5% CO2 at a ph of 7.2-7.6.Exposure: 0.3 mm big hNPC are plated in the already prepared test conditions. Exposure starts at day 0 of differentiation and is continued over five days of differentiation until the experiment is terminated. Cells are fed with fresh medium at day 3 of differentiation. Therefore, half of the test condition solution (e.g. solvent control or compound dilution) is replaced by freshly prepared test condition solution.Test Method: Migration distance and cytotoxicity is determined after 72 hours based on brightfield images of each well. The assay is terminated by the assessment of cell viability and cytotoxicity as well as cell fixation after 120 h. Immunocytochemistry is performed for Hoechst positive nuclei, TUBB3 positive neurons and O4 positive oligodendrocytes. On the ICC images, migration after 120 hours, neuronal and oligodendrocyte number, neuronal morphology and neuron/oligodendrocyte specific migration is assessed. immunocytochemical staining (ICC) generates an image for each sphere. The plates are scanned using an automated high content imaging device and all nuclei and their positions are determined automatically based on their intensity and size. Images are imported to the Omnisphero software to run the image analysis that measures the following endpoints. The method is set up for 8 test conditions including 7 compound concentrations and one SC. […]
Compound,outcome,AC50
CCOP(=S)(OCC)OC(Cl)C(Cl)(Cl)Cl (centres undefined),inactive,–
CC(=NC#N)N(C)Cc1ccc(Cl)nc1,inactive,–
CC(C)N(C(=O)SCC(Cl)=C(Cl)Cl)C(C)C,inactive,–
CSC1=N[C@@](C)(c2ccccc2)C(=O)N1Nc1ccccc1,inactive,–
CCCCSP(=O)(SCCCC)SCCCC,inactive,–
CCOP(=S)(OCC)Oc1cc(C)nc(C(C)C)n1,inactive,–
O=[N+]([O-])c1cc(C(F)(F)F)c(Cl)c([N+](=O)[O-])c1Nc1ncc(C(F)(F)F)cc1Cl,–,1.02 µM (active)
C=C(C)[C@H]1Cc2c(ccc3c2O[C@@H]2COc4cc(OC)c(OC)cc4[C@@H]2C3=O)O1,–,224 nM (active) and 10 nM (active)
CCOP(=O)(OCC)Oc1cc(C)nc(C(C)C)n1,inactive,–
CON=C(C(=O)OC)c1ccccc1CON=C(C)c1cccc(C(F)(F)F)c1,–,24.7 µM (active)
COP(=O)(OC)C(O)C(Cl)(Cl)Cl (centres undefined),–,5.03 µM (active)
COP(=O)(OC)OC(Br)C(Cl)(Cl)Br (centres undefined),–,23.5 µM (active)
CC1=NNC(=O)N(/N=C/c2cccnc2)C1,inactive,–
CCOP(=S)(OCC)SCCSCC,inactive,–
COP(=O)(NC(C)=O)SC (centres undefined),inactive,–
CCOC(=O)CC(SP(=O)(OC)OC)C(=O)OCC (centres undefined),inactive,–
CCOP(=S)(Oc1cnc(C(C)(C)C)nc1)OC(C)C (centres undefined),inactive,–
C[N+]1(C)CCCCC1,inactive,–
CCOP(=O)(NC(C)C)Oc1ccc(SC)c(C)c1 (centres undefined),inactive,–
S=C1NCCN1,inactive,–
CN1COCN(Cc2cnc(Cl)s2)C1=N[N+](=O)[O-],inactive,–
CN(C)[C@@H]1C(=O)C(C(N)=O)=C(O)[C@@]2(O)C(=O)C3=C(O)c4c(O)cccc4[C@@](C)(O)[C@H]3[C@H](O)[C@@H]12,inactive,–
CCCSP(=O)(OCC)SCCC,inactive,–
CC[C@H](C)[C@H]1O[C@]2(C=C[C@@H]1C)C[C@@H]1C[C@@H](C/C=C(\C)[C@@H](O[C@H]3C[C@H](OC)[C@@H](O[C@H]4C[C@H](OC)[C@@H](NC)[C@H](C)O4)[C@H](C)O3)[C@@H](C)/C=C/C=C3\CO[C@@H]4[C@H](O)C(C)=C[C@@H](C(=O)O1)[C@]34O)O2,–,979 nM (active) and 3.08 µM (active)
